Holding throughout (assay): glycan array binding signal (z-score within array); higher = stronger binding
Holding throughout (conditions): glycan notation: IUPAC condensed, linker removed

Assay [1] concerns the target GlcNAc(b1-3)[GlcNAc(b1-4)][GlcNAc(b1-6)]GlcNAc. The procedure, abridged:
(§1)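 Arrays were curated from the Consortium for Functional Glycomics database, 3228 in total, and kept only where the protein sequence was available. Binding is expressed as a within-array Z-score. This score was averaged across arrays of the same protein sequence at different concentrations or buffers and across linkers, and negative values can be read as non-binding.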

Assay [2] deals with GlcNAc(b1-4)GlcNAc(b1-4)GlcNAc(b1-4)GlcNAc(b1-4)GlcNAc. The procedure, abridged: as §1
In assay [3] the target is GlcNAc(b1-4)GlcNAc(b1-4)GlcNAc(b1-4)GlcNAc(b1-4)GlcNAc(b1-4)GlcNAc. A digest of the protocol:
as §1

The target in assay [4] is Man(a1-3)[Man(a1-6)]Man(a1-6)[Man(a1-2)Man(a1-3)]Man(b1-4)GlcNAc(b1-4)GlcNAc. A digest of the protocol: as §1
The target of assay [5] is Man(a1-3)[Man(a1-6)]Man(b1-4)GlcNAc(b1-4)[Fuc(a1-6)]GlcNAc. The procedure, abridged: as §1
A further assay concerns the target MurNAc(b1-4)GlcNAc. A digest of the protocol: as §1
Assay [6] has as its target Neu5Ac(a2-3)Gal(b1-3)GalNAc(b1-4)[Neu5Ac(a2-8)Neu5Ac(a2-3)]Gal(b1-4)Glc. The procedure, abridged:
as §1

Assay [7] concerns the target Neu5Ac(a2-3)Gal(b1-3)GlcNAc(b1-3)Gal(b1-3)GlcNAc. A digest of the protocol:
as §1

For assay [8], the target named is Neu5Ac(a2-3)Gal(b1-4)GlcNAc(b1-3)Gal(b1-3)GlcNAc. The procedure, abridged:
as §1

The target of assay [9] is Neu5Ac(a2-3)Gal(b1-4)GlcNAc(b1-3)Gal(b1-4)GlcNAc(b1-2)Man(a1-3)[Neu5Ac(a2-3)Gal(b1-4)GlcNAc(b1-3)Gal(b1-4)GlcNAc(b1-2)Man(a1-6)]Man(b1-4)GlcNAc(b1-4)GlcNAc. The procedure, abridged:
as §1

Assay [10] addresses Neu5Ac(a2-3)Gal(b1-4)GlcNAc(b1-3)Gal(b1-4)GlcNAc(b1-3)Gal(b1-4)GlcNAc(b1-2)Man(a1-3)[Neu5Ac(a2-3)Gal(b1-4)GlcNAc(b1-3)Gal(b1-4)GlcNAc(b1-3)Gal(b1-4)GlcNAc(b1-2)Man(a1-6)]GalNAc. The procedure, abridged: as §1
Assay [11] deals with Neu5Ac(a2-3)[GalNAc(b1-4)]Gal(b1-4)GlcNAc. A digest of the protocol:
as §1

The target in assay [12] is Neu5Ac(a2-3)[Neu5Ac(a2-6)]GalNAc. The procedure, abridged: as §1
The target in assay [13] is Neu5Ac(a2-6)Gal(b1-4)GlcNAc. A digest of the protocol: as §1
Assay [14] has as its target Neu5Ac(a2-6)Gal(b1-4)GlcNAc(b1-3)Gal(b1-4)GlcNAc(b1-3)[Neu5Ac(a2-6)Gal(b1-4)GlcNAc(b1-3)Gal(b1-4)GlcNAc(b1-6)]GalNAc. A digest of the protocol:
as §1

A further assay deals with Neu5Ac(a2-6)GalNAc. A digest of the protocol: as §1
The target of assay [15] is Neu5Ac(a2-8)Neu5Ac(a2-3)Gal(b1-3)GalNAc(b1-4)[Neu5Ac(a2-3)]Gal(b1-4)Glc. A digest of the protocol:
as §1

Assay [16] deals with Neu5Ac(a2-8)Neu5Ac(a2-8)Neu5Ac(a2-3)[Gal(b1-3)GalNAc(b1-4)]Gal(b1-4)Glc. A digest of the protocol:
as §1

The target of assay [17] is Neu5Ac(a2-8)Neu5Ac(a2-8)Neu5Ac(a2-3)[GalNAc(b1-4)]Gal(b1-4)Glc. A digest of the protocol: as §1
A further assay deals with Neu5Ac(b2-6)GalNAc. A digest of the protocol: as §1
For assay [18], the target named is Neu5Ac9Ac(a2-3)Gal(b1-3)GlcNAc. The procedure, abridged:
as §1

Assay [19] addresses Neu5Gc(a2-3)Gal(b1-4)GlcNAc(b1-3)Gal(b1-4)GlcNAc(b1-2)Man(a1-3)[Neu5Gc(a2-3)Gal(b1-4)GlcNAc(b1-3)Gal(b1-4)GlcNAc(b1-2)Man(a1-6)]Man(b1-4)GlcNAc(b1-4)GlcNAc. The procedure, abridged:
as §1

Assay [20] has as its target Neu5Gc(a2-3)Gal(b1-4)[Fuc(a1-3)]GlcNAc. A digest of the protocol:
as §1

Assay [21] concerns the target Neu5Gc(a2-8)Neu5Gc(a2-3)Gal(b1-4)GlcNAc(b1-3)Gal(b1-4)GlcNAc. The procedure, abridged:
as §1

Experimental findings from the supplement of paper PMC8728848 are described below.

This excerpt belongs to a sample that is enriched for the strongest signals.

B1: LFA (Limax flavus) (protein)
chain: MSVLFLAASFLLLASFELVAAQGCPRQDPGDWIVIQRRLNADVNFYRGWADYKHGFGDLRCNFWLGNEKIHQLTSHGRYKLRVEFTFNNKSYFAEYSTFKILGEADKYKLQVGGYSGNAGDALTFHNGMAFSTNDRDNDADSIDCAKVYHGAWWYKTCHESNLNGKWGSKKYGEGLNWKAKTTFTATATSSLLKIKALK
For the molecule B1, the “glycan array binding signal (z-score)” value in assay [1] is -0.405; in assay [2], 2.87; in assay [3], 5.81; in assay [4] it was 3.26; in [5], 0.24; in the assay with MurNAc(b1-4)GlcNAc, -0.363. Also, the “glycan array binding signal (z-score)” value was -0.184 in assay [6]; -0.139 in assay [7]; -0.206 in assay [8]; 2.77 in [9]; 4.29 in assay [10]; 0.019 in assay [11]. Moreover, the “glycan array binding signal (z-score)” value in [12] was 1.01; in [13], -0.176; in assay [14] it was 2.5; in the assay with Neu5Ac(a2-6)GalNAc, -0.345; in assay [15], -0.229; in assay [16] it was -0.353. In addition, the “glycan array binding signal (z-score)” value in assay [17] was 0.236; in the assay with Neu5Ac(b2-6)GalNAc it was -0.284; in [18], -0.339; in [19] it was -0.166; in [20], -0.306; in [21] it was -0.237.
